Drawing on publication PMC7862700, “An all-to-all approach to the identification of sequence-specific readers for epigenetic DNA modifications on cytosine”, this text covers binding signal for eight sequences.

Common to all, as to test: DAPPL (digital affinity profiling via proximity ligation, sequencing); 10 mM Tris-HCl pH 7.5, 50 mM NaCl, 1 mM DTT, 4% glycerol, room temperature, 30 min; GST-TFs on glutathione beads, 16-mer random dsDNA library, 0.1% formaldehyde crosslink after washing; high values mean tight binding
The target in one assay is T1, FEV (Homo sapiens, UniProt Q99581 1-238).
T1 sequence: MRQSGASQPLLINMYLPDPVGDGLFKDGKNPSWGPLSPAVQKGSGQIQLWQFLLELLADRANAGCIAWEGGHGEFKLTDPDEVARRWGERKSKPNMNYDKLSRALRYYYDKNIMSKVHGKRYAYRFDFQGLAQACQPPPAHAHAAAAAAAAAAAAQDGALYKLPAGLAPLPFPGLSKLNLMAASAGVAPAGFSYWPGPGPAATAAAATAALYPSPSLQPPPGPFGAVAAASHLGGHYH
Particulars: protein: recombinant; tags: N-terminal GST; dsDNA, one strand shown. Summed up:
(§1)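 In yeast, human transcription factors were expressed with a GST fusion, then pulled down on glutathione beads and given DNA barcodes. Pooled with a tag-only sample, they were exposed to 200 nmole of a 16-mer random double-stranded DNA library (Tris/NaCl/DTT/glycerol buffer, room temperature, 30 min), washed, crosslinked with 0.1% formaldehyde, proximity-ligated using BsaI/T4 ligase for 1 h at 37 °C, PCR-amplified and read on an Illumina NextSeq500. Each hexamer's frequency of reads for a factor, divided by the matching frequency for the tag-only sample, gives the binding signal.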

The next assay addresses ETV5 (Homo sapiens, UniProt P41161 1-510). To be noted: protein: recombinant; tags: N-terminal GST; dsDNA, one strand shown. In a few lines: as §1
In another assay the target is HSF1 (Homo sapiens, UniProt Q00613 1-529). Particulars: protein: recombinant; tags: N-terminal GST; chain copies: 3; dsDNA, one strand shown. Summed up: as §1
Sequence of HSF1 (Q00613 whole entry): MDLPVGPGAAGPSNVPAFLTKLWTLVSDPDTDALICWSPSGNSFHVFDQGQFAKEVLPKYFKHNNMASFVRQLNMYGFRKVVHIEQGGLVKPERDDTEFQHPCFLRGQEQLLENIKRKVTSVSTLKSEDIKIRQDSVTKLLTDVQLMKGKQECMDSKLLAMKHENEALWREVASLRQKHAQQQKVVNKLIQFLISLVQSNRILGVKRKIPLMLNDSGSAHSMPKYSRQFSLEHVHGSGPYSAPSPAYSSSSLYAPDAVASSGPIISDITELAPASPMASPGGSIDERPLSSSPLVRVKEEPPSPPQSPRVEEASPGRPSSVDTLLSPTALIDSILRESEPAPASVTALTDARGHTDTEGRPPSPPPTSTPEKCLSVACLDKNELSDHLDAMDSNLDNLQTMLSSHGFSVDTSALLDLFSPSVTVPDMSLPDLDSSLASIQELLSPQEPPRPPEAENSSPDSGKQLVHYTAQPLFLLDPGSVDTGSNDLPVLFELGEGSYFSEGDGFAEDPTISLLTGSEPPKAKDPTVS
Another assay addresses T2, SPIC (Homo sapiens, UniProt Q8N5J4 1-248).
T2 sequence: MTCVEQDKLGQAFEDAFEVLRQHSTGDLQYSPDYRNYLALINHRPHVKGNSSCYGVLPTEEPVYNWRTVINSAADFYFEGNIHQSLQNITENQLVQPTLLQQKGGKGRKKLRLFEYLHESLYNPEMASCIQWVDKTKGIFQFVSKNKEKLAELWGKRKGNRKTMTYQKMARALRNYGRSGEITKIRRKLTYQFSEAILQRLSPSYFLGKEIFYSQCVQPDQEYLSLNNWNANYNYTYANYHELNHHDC
Particulars: protein: recombinant; tags: N-terminal GST; dsDNA, one strand shown. Summed up: as §1

The next assay addresses ELF4 (Homo sapiens, UniProt Q99607 1-663). To be noted: protein: recombinant; tags: N-terminal GST; dsDNA, one strand shown. Summed up: as §1
In the next assay the target is T3, ELK4 (Homo sapiens, UniProt P28324-2 1-405).
T3 sequence: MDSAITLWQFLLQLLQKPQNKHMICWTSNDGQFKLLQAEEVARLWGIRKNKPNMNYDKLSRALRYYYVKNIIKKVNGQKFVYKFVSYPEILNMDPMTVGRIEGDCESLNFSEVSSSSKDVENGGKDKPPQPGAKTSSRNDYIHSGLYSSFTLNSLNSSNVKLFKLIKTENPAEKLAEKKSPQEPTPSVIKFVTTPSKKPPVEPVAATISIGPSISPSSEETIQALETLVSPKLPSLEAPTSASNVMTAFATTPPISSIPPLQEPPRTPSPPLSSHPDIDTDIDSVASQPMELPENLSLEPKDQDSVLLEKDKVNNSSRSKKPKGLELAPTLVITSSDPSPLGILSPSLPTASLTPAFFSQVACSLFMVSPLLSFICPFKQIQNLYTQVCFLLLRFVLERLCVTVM
To be noted: protein: recombinant; tags: N-terminal GST; dsDNA, one strand shown. Summed up: as §1

The next assay concerns the target T4, ETV2 (Homo sapiens, UniProt O00321 1-342).
T4 sequence: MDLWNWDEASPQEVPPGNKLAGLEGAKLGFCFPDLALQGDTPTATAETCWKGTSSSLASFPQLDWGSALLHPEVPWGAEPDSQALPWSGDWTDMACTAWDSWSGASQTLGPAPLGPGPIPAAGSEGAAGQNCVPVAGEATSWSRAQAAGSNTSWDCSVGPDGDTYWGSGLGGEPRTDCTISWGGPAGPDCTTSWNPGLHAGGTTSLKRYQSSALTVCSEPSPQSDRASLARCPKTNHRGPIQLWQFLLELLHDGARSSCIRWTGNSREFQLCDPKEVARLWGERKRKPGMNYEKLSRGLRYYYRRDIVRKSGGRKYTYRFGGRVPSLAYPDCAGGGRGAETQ
Particulars: protein: recombinant; tags: N-terminal GST; dsDNA, one strand shown. Summed up: as §1

Another assay addresses T5, ELF3 (Homo sapiens, UniProt P78545 1-371).
T5 sequence: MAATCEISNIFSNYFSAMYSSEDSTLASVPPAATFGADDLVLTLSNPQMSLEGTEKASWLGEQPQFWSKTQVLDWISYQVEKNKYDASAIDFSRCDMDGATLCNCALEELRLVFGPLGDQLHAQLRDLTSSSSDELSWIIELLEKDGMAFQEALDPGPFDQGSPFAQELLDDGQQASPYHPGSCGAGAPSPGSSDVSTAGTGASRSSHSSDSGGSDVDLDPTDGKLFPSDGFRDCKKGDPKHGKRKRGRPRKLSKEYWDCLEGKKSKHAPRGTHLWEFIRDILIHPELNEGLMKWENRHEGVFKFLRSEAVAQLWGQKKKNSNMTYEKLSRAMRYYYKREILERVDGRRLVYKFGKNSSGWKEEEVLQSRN
Particulars: protein: recombinant; tags: N-terminal GST; dsDNA, one strand shown. In a few lines:
as §1

The next assay concerns the target CRX (Homo sapiens, UniProt O43186 1-299). Particulars: protein: recombinant; tags: N-terminal GST; dsDNA, one strand shown. Summed up:
as §1

In another assay the target is ETV1 (Homo sapiens, UniProt P50549 1-477). Particulars: protein: recombinant; tags: N-terminal GST; dsDNA, one strand shown. Summed up: as §1
Sequence of ETV1 (P50549 whole entry): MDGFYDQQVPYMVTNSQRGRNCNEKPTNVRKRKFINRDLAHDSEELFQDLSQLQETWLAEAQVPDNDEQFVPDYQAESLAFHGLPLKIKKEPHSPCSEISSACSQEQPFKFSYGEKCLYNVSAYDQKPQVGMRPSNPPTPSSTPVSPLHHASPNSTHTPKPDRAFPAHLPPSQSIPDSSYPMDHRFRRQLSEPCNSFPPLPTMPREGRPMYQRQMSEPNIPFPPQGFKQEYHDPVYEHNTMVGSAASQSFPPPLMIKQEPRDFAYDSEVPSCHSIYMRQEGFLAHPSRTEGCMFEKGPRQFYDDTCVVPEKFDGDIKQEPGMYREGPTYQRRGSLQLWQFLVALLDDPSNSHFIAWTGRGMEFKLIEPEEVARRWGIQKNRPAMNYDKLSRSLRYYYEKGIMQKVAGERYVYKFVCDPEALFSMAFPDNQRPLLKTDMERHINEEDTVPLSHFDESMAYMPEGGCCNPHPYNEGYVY

Sequence of ELF4 (Q99607 whole entry): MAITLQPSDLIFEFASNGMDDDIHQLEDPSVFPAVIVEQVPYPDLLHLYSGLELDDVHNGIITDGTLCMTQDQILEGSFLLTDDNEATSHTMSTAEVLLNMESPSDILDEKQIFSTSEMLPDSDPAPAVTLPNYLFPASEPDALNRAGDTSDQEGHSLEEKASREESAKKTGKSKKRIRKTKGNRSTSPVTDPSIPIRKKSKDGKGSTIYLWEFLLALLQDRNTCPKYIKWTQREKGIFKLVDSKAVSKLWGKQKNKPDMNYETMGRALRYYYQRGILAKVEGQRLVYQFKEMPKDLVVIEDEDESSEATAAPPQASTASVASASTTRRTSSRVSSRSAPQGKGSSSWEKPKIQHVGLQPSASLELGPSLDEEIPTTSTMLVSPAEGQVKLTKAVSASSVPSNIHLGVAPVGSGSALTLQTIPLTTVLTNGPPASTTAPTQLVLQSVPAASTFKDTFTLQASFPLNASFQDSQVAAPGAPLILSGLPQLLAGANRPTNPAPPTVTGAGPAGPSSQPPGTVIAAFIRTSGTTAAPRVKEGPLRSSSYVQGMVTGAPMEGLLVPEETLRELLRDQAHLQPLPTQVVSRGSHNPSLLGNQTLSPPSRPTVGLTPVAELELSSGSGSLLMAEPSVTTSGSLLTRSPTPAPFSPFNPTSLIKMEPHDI
Sequence of ETV5 (P41161 whole entry): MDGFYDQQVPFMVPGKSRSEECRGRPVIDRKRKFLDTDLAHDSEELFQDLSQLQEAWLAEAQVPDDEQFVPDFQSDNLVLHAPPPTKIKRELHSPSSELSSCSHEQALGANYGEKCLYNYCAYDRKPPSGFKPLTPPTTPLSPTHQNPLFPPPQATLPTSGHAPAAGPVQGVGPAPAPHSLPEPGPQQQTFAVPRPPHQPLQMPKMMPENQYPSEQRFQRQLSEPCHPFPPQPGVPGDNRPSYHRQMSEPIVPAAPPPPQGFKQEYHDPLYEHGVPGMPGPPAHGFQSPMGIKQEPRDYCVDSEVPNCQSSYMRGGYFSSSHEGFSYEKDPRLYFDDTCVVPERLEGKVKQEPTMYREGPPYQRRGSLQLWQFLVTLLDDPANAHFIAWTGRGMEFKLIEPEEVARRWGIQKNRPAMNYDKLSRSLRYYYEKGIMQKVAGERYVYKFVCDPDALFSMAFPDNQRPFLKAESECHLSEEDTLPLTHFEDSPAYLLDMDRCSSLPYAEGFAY
Sequence of CRX (O43186 whole entry): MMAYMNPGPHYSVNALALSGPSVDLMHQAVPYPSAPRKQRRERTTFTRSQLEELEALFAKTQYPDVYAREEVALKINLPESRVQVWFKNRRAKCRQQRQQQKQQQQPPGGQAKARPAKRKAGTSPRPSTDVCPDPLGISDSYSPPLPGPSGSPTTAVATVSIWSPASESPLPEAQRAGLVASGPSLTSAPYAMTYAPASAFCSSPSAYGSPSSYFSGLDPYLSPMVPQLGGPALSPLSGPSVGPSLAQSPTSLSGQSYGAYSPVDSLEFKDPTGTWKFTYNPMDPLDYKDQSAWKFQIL

On to CTTCAC, for which the binding signal with FEV was 1.34 fold enrichment (6-mer frequency, TF over GST control); with ETV5, 1.37 fold enrichment (6-mer frequency, TF over GST control); with HSF1, 1.18 fold enrichment (6-mer frequency, TF over GST control); in the assay with SPIC, 1.57 fold enrichment (6-mer frequency, TF over GST control); in the assay with ELF4, 1.33 fold enrichment (6-mer frequency, TF over GST control); with ELK4 it was 1.45 fold enrichment (6-mer frequency, TF over GST control). The binding signal is 1.43 fold enrichment (6-mer frequency, TF over GST control) with ETV2; 1.54 fold enrichment (6-mer frequency, TF over GST control) with ELF3; 1.17 fold enrichment (6-mer frequency, TF over GST control) with CRX; 1.37 fold enrichment (6-mer frequency, TF over GST control) in the assay with ETV1.
Turning to TTACAC, the binding signal is 1.24 fold enrichment (6-mer frequency, TF over GST control) with FEV; 1.23 fold enrichment (6-mer frequency, TF over GST control) in the assay with ETV5; 1.35 fold enrichment (6-mer frequency, TF over GST control) in the assay with HSF1; 1.17 fold enrichment (6-mer frequency, TF over GST control) with SPIC; 1.21 fold enrichment (6-mer frequency, TF over GST control) in the assay with ELF4; 1.25 fold enrichment (6-mer frequency, TF over GST control) with ELK4. The binding signal in the assay with ETV2 was 1.16 fold enrichment (6-mer frequency, TF over GST control); in the assay with ELF3, 1.2 fold enrichment (6-mer frequency, TF over GST control); with CRX, 1.73 fold enrichment (6-mer frequency, TF over GST control); with ETV1, 1.27 fold enrichment (6-mer frequency, TF over GST control).
On to ACTATC, for which the binding signal with FEV is 1.13 fold enrichment (6-mer frequency, TF over GST control); with ETV5, 1.13 fold enrichment (6-mer frequency, TF over GST control); in the assay with HSF1, 1.13 fold enrichment (6-mer frequency, TF over GST control); in the assay with SPIC, 1.19 fold enrichment (6-mer frequency, TF over GST control); in the assay with ELF4 it was 1.24 fold enrichment (6-mer frequency, TF over GST control); with ELK4, 1.2 fold enrichment (6-mer frequency, TF over GST control). For the same sequence, the binding signal with ETV2 is 1.32 fold enrichment (6-mer frequency, TF over GST control); in the assay with ELF3, 1.22 fold enrichment (6-mer frequency, TF over GST control); with CRX it was 1.15 fold enrichment (6-mer frequency, TF over GST control); in the assay with ETV1, 1.15 fold enrichment (6-mer frequency, TF over GST control).
In the case of ACTGCT, the binding signal in the assay with FEV is 1.48 fold enrichment (6-mer frequency, TF over GST control); with ETV5, 1.41 fold enrichment (6-mer frequency, TF over GST control); in the assay with HSF1, 1.19 fold enrichment (6-mer frequency, TF over GST control); with SPIC, 1.56 fold enrichment (6-mer frequency, TF over GST control); with ELF4 it was 1.3 fold enrichment (6-mer frequency, TF over GST control); with ELK4 it was 1.54 fold enrichment (6-mer frequency, TF over GST control). For the same sequence, the binding signal was 1.26 fold enrichment (6-mer frequency, TF over GST control) in the assay with ETV2; 1.32 fold enrichment (6-mer frequency, TF over GST control) with ELF3; 1.21 fold enrichment (6-mer frequency, TF over GST control) with CRX; 1.33 fold enrichment (6-mer frequency, TF over GST control) in the assay with ETV1.
Regarding TACGAT, the binding signal is 1.13 fold enrichment (6-mer frequency, TF over GST control) with FEV; 1.12 fold enrichment (6-mer frequency, TF over GST control) with ETV5; 1.13 fold enrichment (6-mer frequency, TF over GST control) with HSF1; 1.05 fold enrichment (6-mer frequency, TF over GST control) with SPIC; 1.11 fold enrichment (6-mer frequency, TF over GST control) with ELF4; 1.14 fold enrichment (6-mer frequency, TF over GST control) with ELK4. In addition, the binding signal is 1.12 fold enrichment (6-mer frequency, TF over GST control) in the assay with ETV2; 1.11 fold enrichment (6-mer frequency, TF over GST control) in the assay with ELF3; 1.37 fold enrichment (6-mer frequency, TF over GST control) with CRX; 1.07 fold enrichment (6-mer frequency, TF over GST control) in the assay with ETV1.
Regarding CTTCGG, the binding signal is 1.51 fold enrichment (6-mer frequency, TF over GST control) with FEV; 1.54 fold enrichment (6-mer frequency, TF over GST control) with ETV5; 1.77 fold enrichment (6-mer frequency, TF over GST control) with HSF1; 1.48 fold enrichment (6-mer frequency, TF over GST control) with SPIC; 1.5 fold enrichment (6-mer frequency, TF over GST control) with ELF4; 1.52 fold enrichment (6-mer frequency, TF over GST control) with ELK4. Moreover, the binding signal was 1.52 fold enrichment (6-mer frequency, TF over GST control) with ETV2; 1.39 fold enrichment (6-mer frequency, TF over GST control) with ELF3; 1.52 fold enrichment (6-mer frequency, TF over GST control) with CRX; 1.72 fold enrichment (6-mer frequency, TF over GST control) with ETV1.
Regarding TCACCT, the binding signal was 1.17 fold enrichment (6-mer frequency, TF over GST control) in the assay with FEV; 1.18 fold enrichment (6-mer frequency, TF over GST control) with ETV5; 1.03 fold enrichment (6-mer frequency, TF over GST control) with HSF1; 1.31 fold enrichment (6-mer frequency, TF over GST control) in the assay with SPIC; 1.33 fold enrichment (6-mer frequency, TF over GST control) with ELF4; 1.12 fold enrichment (6-mer frequency, TF over GST control) with ELK4. Besides, the binding signal in the assay with ETV2 was 1.21 fold enrichment (6-mer frequency, TF over GST control); in the assay with ELF3, 1.25 fold enrichment (6-mer frequency, TF over GST control); with CRX, 1.15 fold enrichment (6-mer frequency, TF over GST control); with ETV1, 1.19 fold enrichment (6-mer frequency, TF over GST control).
With TAGTTT, the binding signal in the assay with FEV is 1.09 fold enrichment (6-mer frequency, TF over GST control); with ETV5, 1.18 fold enrichment (6-mer frequency, TF over GST control); with HSF1 it was 1.27 fold enrichment (6-mer frequency, TF over GST control); with SPIC it was 1.21 fold enrichment (6-mer frequency, TF over GST control); with ELF4, 1.21 fold enrichment (6-mer frequency, TF over GST control); in the assay with ELK4, 1.4 fold enrichment (6-mer frequency, TF over GST control). In addition, the binding signal with ETV2 is 1.17 fold enrichment (6-mer frequency, TF over GST control); in the assay with ELF3, 1.34 fold enrichment (6-mer frequency, TF over GST control); with CRX, 1.3 fold enrichment (6-mer frequency, TF over GST control); in the assay with ETV1, 1.24 fold enrichment (6-mer frequency, TF over GST control).
